The structures appear in SMILES notation. About 83,000 compounds went through this panel and 20% of them were active in at least one assay; those are over-represented in the sample as a whole.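 In brief: 96-well plates, 48 h treatment, single concentration, percent growth endpoint.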 A number with no mark means an inactive call. Activity calls are given as the source filed them. How the source made its calls: active means growth percent below 10; inactive means the rest.

This is an account of results in PubChem BioAssay (NCI).

Holding throughout (assay): NCI-60 one-dose screen, 48 h (100 = growth as untreated, 0 = no growth, -100 = all killed)
Details in all cases: 10 µM unless noted

The subject of test [1] is HCT-15 colon.
For test [2], the system named is HT29 colon.
Test [3] relates to SNB-75 CNS.
Test [4] has as its system SNB-19 CNS.
The subject of test [5] is U251 CNS.
For test [6], the system named is PC-3 prostate.
For test [7], the system named is SK-MEL-5 melanoma.
The test system of test [8] is UACC-62 melanoma.
In test [9] the test system is LOX IMVI melanoma.
For test [10], the system named is SK-MEL-28 melanoma.

In the case of `ClCCN(CCCl)c1ccc(/C=N/Nc2ncnc3nc[nH]c23)cc1`, the growth in test [1] was 95%; in [2], 77.5%; in test [3], 72.7%; in [4], 82%; in test [5] it was 67.6%; in test [6] it was 232%. The growth was 75% in test [7], 74% in test [8], 65.8% in test [9] and 117% in test [10].

As to `C[C@]12CCc3sc(-c4cccc(F)c4)nc3C1=CC[C@@H]1[C@@H]2CC[C@]2(C)C(=O)CC[C@@H]12`, the growth was -38.2% (active) in [1]; 5.21% (active) in test [2]; 44.6% in test [3]; 60% in [4]; 18.8% in [5]; 35% in [6]. Besides, the growth in test [7] was 61.5%; in test [8] it was 34.9%; in test [9], 1.34% (active); in test [10], 48%.

In the case of `COC(=O)[C@@]1(C)CC[C@]2(C)CC[C@]3(C)C4=CC=C5C(=CC(=O)C(O)=C5C)[C@]4(C)CC[C@@]3(C)[C@@H]2C1`, the growth in test [1] was -83.7% (active); in [2], -74.1% (active); in [3], -78.9% (active); in [4], -94.2% (active); in [5] it was -97.4% (active); in test [6] it was -88.5% (active). The growth in test [7] is -97.1% (active); in test [8], -92.7% (active); in test [9] it was -90.5% (active); in test [10], -92.9% (active).

Take `COC1CC2c3ccccc3C1C(C)=[N+]2C` (stereo not drawn): the growth in test [1] is 101%; in test [2], 96.6%; in test [3], 71.7%; in [4], 100%; in [5] it was 99.1%; in test [6] it was 84.8%. Also, the growth was 106% in test [7], 91.8% in test [8], 94.7% in test [9] and 145% in [10].

In the case of `O=C1C(=Cc2cn(Cc3ccccc3)c3ccccc23)C(=O)N(Cc2ccccc2)C(=O)N1Cc1ccccc1`, the growth was 85.8% in [1]; 111% in test [2]; 45% in test [3]; 87.1% in test [4]; 75.7% in test [5]; 90.3% in test [6]. Further, the growth in test [7] was 104%; in test [8], 53.1%; in [9], 87.2%; in [10], 110%.

As to `COc1cc2c(c(OC)c1OC)-c1ccc([O-])c(=O)cc1[C@@H](NC(C)=O)CC2.COc1cc2c(c(OC)c1OC)-c1ccc([O-])c(=O)cc1[C@@H](NC(C)=O)CC2.[Cu+2]`, the growth was 15.8% in [1]; 9.61% (active) in test [2]; 50.1% in test [3]; 25.2% in test [4]; 22.3% in [5]; 35.1% in [6]. Besides, the growth in [7] is 19.2%; in [8], 23.5%; in [9], 36.3%; in [10], 48.5%.

For `COc1ccc(/C=C\c2cc(OC)c(OC)c(OC)c2)cc1OCC(=O)Nc1nc2ccc(C(F)(F)F)cc2s1`, the growth in test [1] was 15.2%; in [2] it was 92.6%; in test [3] it was -6.34% (active); in test [4] it was 33.7%; in [5] it was 18%; in [6] it was 31.5%. The growth was 16.8% in test [7], 32.1% in test [8], 9.35% (active) in test [9] and 32.9% in test [10].

Take `C[S+]1C=Cc2ccccc2C1c1ccc(Cl)cc1` (stereo not drawn): the growth in [1] is 96.8%; in test [2], 84.9%; in test [3], -70.7% (active); in test [4], 110%; in test [5], 67%; in [6], 73.5%. Moreover, the growth in test [7] is 99.3%; in test [8] it was 95.8%; in [9], 91.1%; in test [10] it was 103%.

Turning to `Fc1ccc2c(c1)c(-c1nc(-c3c[nH]c4ncccc34)cs1)cn2CCCCN1CCCCC1`, the growth is -72% (active) in [1]; -97% (active) in test [2]; -70.5% (active) in test [3]; -88.5% (active) in test [4]; -87.7% (active) in [5]; -86.5% (active) in [6]. The results for the growth in test [7], in test [9] and in [10] were -83.1% (active), -79.3% (active) and -86.9% (active), respectively.

On to `CCn1c2ccccc2c2cc(C(=O)c3ccc(C)c4ccccc34)ccc21`, for which the growth was 15.7% in test [1]; -7.41% (active) in [2]; 51% in [3]; 20.7% in [4]; 10.3% in test [5]; 18.7% in test [6]. The values for the growth in test [8], in test [9] and in [10] were 1.49% (active), 1.21% (active) and 17.9%, respectively.

For `O=C(CC1(O)C(=O)Nc2ccc(Br)cc21)c1ccc(C(=O)NCC2CCC3(CC2)OOC2(CCCCC2)OO3)cc1` (stereo not drawn), the growth in test [1] was 54.2%; in [2] it was 47.2%; in test [3], 64.6%; in test [4], 61.4%; in [5], 11.8%; in [6], 38.9%. Also, the growth is 54.6% in test [8], 32.6% in [9] and 73.3% in test [10].

With `Nc1cc2nc3ccccc3nc2cc1N`, the growth was 88.5% in test [1]; 105% in test [2]; 85.5% in [3]; 85.6% in [4]; 77.2% in test [5]; 79.3% in test [6]. Also, the growth was 87% in test [7], 80.8% in test [9] and 129% in test [10].

With `CC[C@]12C=CCN3CC[C@]4(C(=C(C(=O)OC)C1)Nc1cc(OC)c(OC(C)=O)cc14)[C@@H]32`, the growth is 21% in test [1]; 0.643% (active) in test [2]; 50.6% in test [3]; 32.2% in test [4]; 3.52% (active) in test [5]; 22.5% in test [6]. Besides, the figures for the growth in test [7] and in test [9] were -33.4% (active) and -24% (active), respectively.

`CCn1c2ccccc2c2cc(C(=O)c3cccc4c3CCCN4)ccc21`: the growth was 104% in test [1]; 113% in test [2]; 91.6% in test [3]; 97.6% in test [4]; 106% in [5]; 108% in test [6]. Further, the growth is 92.2% in [8], 94.4% in [9] and 103% in test [10].
